# According to the supplement of paper PMC9135407:
# “And” between values parts separate entries of the source, which are not always exact repeats. Identical values can stand only once. Counter-ions that a name gives are not always drawn. In all, about 5,800 compounds went through this assay and about 620 (11%) showed activity. The list comes from a sample in which actives are over-represented; it also holds similar structures and randomly drawn compounds. A number with no mark means an inactive call.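 The calls were made as follows: active = score above a cut-off or among the top three wells of a plate; in these data no inactive exceeds 0.85.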
# System: primary human hepatic stellate cells (donor 1)
# Assay: scaled lipid accumulation score (0 = DMSO-like, 1 = nortriptyline-like); higher = stronger HSC inactivation (lipid re-accumulation), active = hit call of the paper
# Settings: 48 h
# [1] = library stock concentration: 10 mM
# [2] = library stock concentration: 3.33 mM
# [3] = library stock concentration: 1 mM
# [4] = library stock concentration: 80 uM
# [5] = library stock concentration: 400 uM
# [6] = library stock concentration: 2 mM
# [7] = library stock concentration: 15.3 mM
smiles,measurement,setting,value
C[C@](N)(Cc1ccc(O)cc1)C(=O)O [L-alpha-Methyl-p-tyrosine],scaled lipid accumulation score,[1],0.166
CC(C)(C)NS(=O)(=O)c1cncc(-c2cc(F)c3nc(N)nn3c2)c1,scaled lipid accumulation score,[2],≤ 0
same,scaled lipid accumulation score,[1],≤ -0.001
O=C(Cc1ccccc1)NO [Phenylacetohydroxamic acid],scaled lipid accumulation score,[1],≤ 0
CCCC(=O)O[C@]1(C(=O)COC(C)=O)CC[C@H]2[C@@H]3C[C@H](F)C4=CC(=O)C=C[C@]4(C)[C@@]3(F)[C@@H](O)C[C@@]21C [Difluprednate],scaled lipid accumulation score,[2],≤ 0
same,scaled lipid accumulation score,[1],≤ -0.001
O=NN(CCCl)C(=O)NCCCl [Carmustine],scaled lipid accumulation score,library stock concentration: 9.3 mM,≤ 0
same,scaled lipid accumulation score,[1],≤ 0
C[N+](C)(C)CCO.[Br-] [Choline bromide],scaled lipid accumulation score,[1],≤ 0
CC(C)C[C@@H]1NC(=O)[C@H](CCCN)NC(=O)[C@H](C(C)C)NC(=O)[C@H](Cc2ccc(O)cc2)N[C@@H](CCC(=O)O)C(=O)N[C@@H](CC(N)=O)C(=O)[C@@H](Cc2ccccc2)NC(=O)[C@H](Cc2ccccc2)NC(=O)[C@@H]2CCCN2C(=O)[C@@H](Cc2ccccc2)NC1=O [Tyrothricin],scaled lipid accumulation score,library stock concentration: 1.6 mM,≤ 0
same,scaled lipid accumulation score,[1],≤ 0
COC(=O)CCCCCCC1C(O)CC(O)C1CCC(O)CSc1ccccc1F (centres undefined),scaled lipid accumulation score,[3],≤ 0
CC(=O)O/N=C1\C(=O)N(Cc2cc(Cl)ccc2Cl)c2ccc(Cl)cc21,scaled lipid accumulation score,[2],≤ -0.009
same,scaled lipid accumulation score,[1],≤ 0
NC(C(=O)O)c1cc(O)cc(O)c1 (racemic),scaled lipid accumulation score,[1],0.017
C[C@H](O)[C@H](O)[C@@H](O)[C@@H](O)C=O [L-(+)-Rhamnose Monohydrate],scaled lipid accumulation score,[2],≤ 0
same,scaled lipid accumulation score,[1],≤ 0
CC(C)Nc1cccnc1N1CCN(C(=O)c2cc3cc(NS(C)(=O)=O)ccc3[nH]2)CC1 [Delavirdine mesylate],scaled lipid accumulation score,library stock concentration: 4.4 mM,≤ -0.006
COc1cc(Nc2ncc(F)c(Nc3ccc4c(n3)N(COP(=O)(O)O)C(=O)C(C)(C)O4)n2)cc(OC)c1OC [Fostamatinib (R788)] [listing 1 of 2 here],scaled lipid accumulation score,[2],0.198
COc1cc(Nc2ncc(F)c(Nc3ccc4c(n3)NC(=O)C(C)(C)O4)n2)cc(OC)c1OC [R406 (free base)],scaled lipid accumulation score,[2],0.918 (active)
same,scaled lipid accumulation score,[1],1.16 (active)
COc1cc(Nc2ncc(F)c(Nc3ccc4c(n3)N(COP(=O)(O)O)C(=O)C(C)(C)O4)n2)cc(OC)c1OC [Fostamatinib (R788)] [listing 2 of 2 here],scaled lipid accumulation score,[1],1.01 (active)
C=CC(=O)Nc1cccc(Nc2nc(Nc3ccc(OCCOC)cc3)ncc2F)c1,scaled lipid accumulation score,[2],≤ -0.009
same,scaled lipid accumulation score,[1],0.576
C=CC(=O)Nc1cccc(Nc2nc(Nc3ccc(OCCOC)cc3)ncc2F)c1 [Spebrutinib],scaled lipid accumulation score,[4],≤ -0.001
same,scaled lipid accumulation score,[5],≤ -0.001
same,scaled lipid accumulation score,[6],≤ -0.001
same,scaled lipid accumulation score,[1],0.202
COc1cc(Nc2ncc(F)c(Nc3ccc4c(n3)NC(=O)C(C)(C)O4)n2)cc(OC)c1OC.O=S(=O)(O)c1ccccc1,scaled lipid accumulation score,[1],0.882 (active)
COc1cc(Nc2ncc(F)c(Nc3ccc4c(n3)NC(=O)C(C)(C)O4)n2)cc(OC)c1OC [listing 1 of 2 here],scaled lipid accumulation score,[4],≤ 0
same,scaled lipid accumulation score,[5],0.072
same,scaled lipid accumulation score,[6],0.159
same,scaled lipid accumulation score,[2],0.03
COc1cc(Nc2ncc3c(n2)-c2ccc(Cl)cc2C(c2c(F)cccc2OC)=NC3)ccc1C(=O)O [Alisertib],scaled lipid accumulation score,[4],≤ 0
same,scaled lipid accumulation score,[5],≤ 0
same,scaled lipid accumulation score,[6],≤ 0
same,scaled lipid accumulation score,[1],≤ 0
COc1cc(Nc2ncc3ccn(-c4cccc(CCC#N)c4)c3n2)cc(OC)c1OC [Keratinocyte Differentiation Inducer],scaled lipid accumulation score,[2],0.501 and ≤ 0
COc1cc(Nc2ncc(F)c(Nc3ccc4c(n3)NC(=O)C(C)(C)O4)n2)cc(OC)c1OC [listing 2 of 2 here],scaled lipid accumulation score,[1],1.06 (active)
COc1cc(Nc2ncc3c(n2)-c2ccc(Cl)cc2C(c2c(F)cccc2OC)=NC3)ccc1C(=O)O [Alisertib (MLN8237)],scaled lipid accumulation score,[2],≤ 0
same,scaled lipid accumulation score,[1],≤ 0
CCCC(CCC)C(=O)O[C@H]1C[C@H]2CC[C@@H](C1)[N+]2(C)C [Anisotropine methyl bromide],scaled lipid accumulation score,[1],0.296
OC[C@H]1O[C@H](O[C@H]2[C@H](O)[C@@H](O)C(O)O[C@@H]2CO)[C@H](O)[C@@H](O)[C@@H]1O (some centres undefined),scaled lipid accumulation score,[1],≤ 0
Nc1nc2c(ccc3ccccc32)s1,scaled lipid accumulation score,[1],≤ 0
CC1=C(C)C(=O)C(CCCCC#CCCCC#CCO)=C(C)C1=O [Docebenone],scaled lipid accumulation score,library stock concentration: 6.1 mM,≤ -0.006
CC1=C(C)C(=O)C(CCCCC#CCCCC#CCO)=C(C)C1=O,scaled lipid accumulation score,[1],0.105
same,scaled lipid accumulation score,[7],≤ -0.012
O=C(O)CCNc1cc(N2CCc3ccccc3CC2)nc(-c2cccnc2)n1,scaled lipid accumulation score,[4],≤ 0
same,scaled lipid accumulation score,[5],≤ 0
same,scaled lipid accumulation score,[6],≤ 0
same,scaled lipid accumulation score,[1],≤ 0
CC(C)(C)OC(=O)N[C@H]1CCCCC/C=C\[C@@H]2C[C@@]2(C(=O)NS(=O)(=O)C2CC2)NC(=O)[C@@H]2C[C@@H](OC(=O)N3Cc4cccc(F)c4C3)CN2C1=O [Danoprevir (ITMN-191)],scaled lipid accumulation score,[2],0.049
same,scaled lipid accumulation score,[1],≤ 0
CO[C@H]1C[C@@H]2CC[C@@H](C)[C@@](O)(O2)C(=O)C(=O)N2CCCC[C@H]2C(=O)O[C@H]([C@H](C)C[C@@H]2CC[C@@H](O)[C@H](OC)C2)CC(=O)[C@H](C)/C=C(\C)[C@@H](O)[C@@H](OC)C(=O)[C@H](C)C[C@H](C)/C=C/C=C/C=C/1C [Rapamycin],scaled lipid accumulation score,[4],≤ 0
same,scaled lipid accumulation score,[5],≤ 0
same,scaled lipid accumulation score,[3],≤ 0
same,scaled lipid accumulation score,[6],≤ 0
same,scaled lipid accumulation score,[2],≤ 0
same,scaled lipid accumulation score,[1],≤ 0
CO[C@H]1C[C@@H]2CC[C@@H](C)[C@@](O)(O2)C(=O)C(=O)N2CCCC[C@H]2C(=O)O[C@H]([C@H](C)C[C@@H]2CC[C@@H](O)[C@H](OC)C2)CC(=O)[C@H](C)/C=C(\C)[C@@H](O)[C@@H](OC)C(=O)[C@H](C)C[C@H](C)/C=C/C=C/C=C/1C [Rapamycin (Sirolimus)],scaled lipid accumulation score,[2],0.037
same,scaled lipid accumulation score,[1],≤ 0
O=C1NC(=O)c2c1c(-c1ccccc1)cc1[nH]c3ccc(O)cc3c21,scaled lipid accumulation score,[1],≤ -0.055 and ≤ -0.001
OCCN1CCN(CCCN2c3ccccc3Sc3ccc(C(F)(F)F)cc32)CC1,scaled lipid accumulation score,[1],1.34 (active)
OCCN1CCN(CCCN2c3ccccc3Sc3ccc(C(F)(F)F)cc32)CC1 [Fluphenazine dihydrochloride],scaled lipid accumulation score,,0.627
same,scaled lipid accumulation score,[1],≤ -0.07
OCCN1CCN(CCCN2c3ccccc3Sc3ccc(C(F)(F)F)cc32)CC1 [Fluphenazine hydrochloride],scaled lipid accumulation score,[1],0.407
CC(C)(O)C1CCC(C)(C2C(O)CC3(C)C4CC(OC5OC(CO)C(O)C(O)C5O)C5C(C)(C)C(OC6OCC(O)C(O)C6O)CCC56CC46CCC23C)O1 (centres undefined) [Astragaloside A],scaled lipid accumulation score,[2],0.019
same,scaled lipid accumulation score,[1],≤ 0
"CCCCC/C=C\C/C=C\C/C=C\CCCC/C=C\CCC(=O)O [cis-4,10,13,16-Docosatetraenoic Acid]",scaled lipid accumulation score,[3],≤ 0
CCCCC[C@H](O)/C=C/[C@H]1[C@H](O)CC(=O)[C@@H]1C/C=C\CCCC(=O)OC [Prostaglandin E2 methyl ester],scaled lipid accumulation score,[3],≤ 0
C[C@@H](NCCCc1cccc(C(F)(F)F)c1)c1cccc2ccccc12 [Cinacalcet HCl],scaled lipid accumulation score,[2],0.207
same,scaled lipid accumulation score,[1],0.351
O=C1CC(=O)c2c(Cl)c(Cl)c(Cl)c(Cl)c21,scaled lipid accumulation score,[2],≤ -0.009
same,scaled lipid accumulation score,[1],0.011
CC(C)n1cnc2c(NCCc3ccc(O)cc3)nc(-c3csc4ccccc34)nc21 [StemRegenin 1 (SR1)] [listing 1 of 2 here],scaled lipid accumulation score,[2],≤ 0
CC(C)n1cnc2c(NCCc3ccc(O)cc3)nc(-c3csc4ccccc34)nc21 [StemRegenin 1 (SR1)] [listing 2 of 2 here],scaled lipid accumulation score,[1],0.919 (active)
CC(C)n1cnc2c(NCc3ccccc3)nc(NCCO)nc21 [N9-Isopropylolomoucine],scaled lipid accumulation score,[7],≤ -0.012
CC\C=C/C=C/C=C/C=C\CCCCCCCC(=O)O [cis-Parinaric Acid],scaled lipid accumulation score,[3],0.028
CC(C)Oc1ccc(C(=O)c2ccc(NC3=NCCN3)cc2)cc1,scaled lipid accumulation score,[3],0.073
CC(=O)Nc1nc2c(Oc3cc(-c4ccc(C(F)(F)F)cc4)ncn3)cccc2s1,scaled lipid accumulation score,[2],≤ -0.009
same,scaled lipid accumulation score,[1],0.221
CN1CCC(Nc2ncc3ncnc(Nc4ccc(F)c(Cl)c4)c3n2)CC1.Cl.Cl [BIBX 1382 dihydrochloride],scaled lipid accumulation score,[1],1.61 (active)
COc1ccc(F)c(F)c1C(=O)c1cnc(NC2CCN(S(C)(=O)=O)CC2)nc1N,scaled lipid accumulation score,[2],0.082
same,scaled lipid accumulation score,[1],0.057
CCN(CC)CC1CCN(c2ncc3ncnc(Nc4ccc(F)c(Cl)c4)c3n2)CC1.Cl.Cl [BIBU 1361 dihydrochloride],scaled lipid accumulation score,[1],1.06 (active)
COc1ccc(CC(=O)NC(/N=C(\NC#N)Nc2cccc3ncccc23)C(C)(C)C)cc1OC (centres undefined),scaled lipid accumulation score,[1],0.014
O=C(O[C@@H]1Cc2c(O)cc(O)cc2O[C@@H]1c1cc(O)c(O)c(O)c1)c1cc(O)c(O)c(O)c1 [Epigallocatechin gallate],scaled lipid accumulation score,[4],≤ 0
same,scaled lipid accumulation score,[5],≤ 0
same,scaled lipid accumulation score,[6],≤ 0
same,scaled lipid accumulation score,[1],≤ 0
O=C(O[C@@H]1Cc2c(O)cc(O)cc2O[C@@H]1c1cc(O)c(O)c(O)c1)c1cc(O)c(O)c(O)c1 [(-)-Epigallocatechin Gallate],scaled lipid accumulation score,[3],≤ 0
Oc1nc(-c2ccc(C(F)(F)F)cc2)nc2c1CSCC2,scaled lipid accumulation score,[3],≤ 0
same,scaled lipid accumulation score,[2],≤ 0
same,scaled lipid accumulation score,[1],≤ 0 and 0.004
